# Screening data (PubChem)
# 12-LOX inh – inhibitors of human 12S-lipoxygenase ALOX12. P18054. purified 12hLO, xylenol orange hydroperoxide absorbance. Potency, µM (highest dose often 108 µM), for the others: at the highest dose activity change, negative = inhibition, most hits filed as inhibitors. 1.1% of 580,000 active; note: potency is the fitted concentration of half-maximal effect
# Target sequence (P18054 whole entry, looked up): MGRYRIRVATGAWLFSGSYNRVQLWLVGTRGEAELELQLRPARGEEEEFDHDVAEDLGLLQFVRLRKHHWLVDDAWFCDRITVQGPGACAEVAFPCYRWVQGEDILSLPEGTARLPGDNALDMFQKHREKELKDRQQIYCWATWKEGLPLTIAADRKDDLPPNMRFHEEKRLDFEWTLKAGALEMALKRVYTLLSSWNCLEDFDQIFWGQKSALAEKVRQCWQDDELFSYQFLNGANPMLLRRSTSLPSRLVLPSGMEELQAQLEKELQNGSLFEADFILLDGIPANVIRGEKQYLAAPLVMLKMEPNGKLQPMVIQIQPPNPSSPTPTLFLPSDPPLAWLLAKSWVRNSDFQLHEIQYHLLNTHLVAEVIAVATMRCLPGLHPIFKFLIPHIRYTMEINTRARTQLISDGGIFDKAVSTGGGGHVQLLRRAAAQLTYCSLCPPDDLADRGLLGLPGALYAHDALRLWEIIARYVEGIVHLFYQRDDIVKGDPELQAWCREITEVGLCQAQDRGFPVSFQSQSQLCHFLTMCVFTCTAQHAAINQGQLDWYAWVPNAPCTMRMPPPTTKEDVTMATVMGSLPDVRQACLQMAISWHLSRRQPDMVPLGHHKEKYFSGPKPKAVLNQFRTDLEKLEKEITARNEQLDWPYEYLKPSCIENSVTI
#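 Hydroperoxide product was detected by ferrous iron/xylenol orange as the 573 to 405 nm absorbance ratio. Arachidonic acid at 40 uM (final) was turned over for 30 min at room temperature by 150 nM human 12hLO, pH 7.0 Hepes buffer, after 15 min compound preincubation.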
# TDP1 cell CPT – growth inhibition of DT40 Tdp1-/-;hTDP1 cells with camptothecin (screen for TDP1 inhibitors); chicken DT40 Tdp1-/-;hTDP1 cells + 20 nM CPT, ATP luminescence, 48 h; Potency, µM (series often up to 46.2 µM), inactives show at the top dose activity change, negative = growth inhibition, most hits filed as inhibitors; AID 686979; 12% of 420,000 active; note: potency is the fitted concentration of half-maximal effect; nearly all actives have a fitted effect of over 55% in size
#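 Cell growth measured by CellTiter-Glo luminescence after a minimum 48 h, 37 C compound exposure with 20 nM CPT in Tdp1-knockout DT40 cells stably expressing hTDP1, seeded 400/well; qHTS titration format.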
# HT1080-NT tox – kills 2HG-producing HT-1080-NT fibrosarcoma cells; Potency, µM (top dose mostly 46.1 µM), for inactives: at the top dose activity, negative = less viability, most hits filed as cytotoxic; HT-1080-NT fibrosarcoma viability, CellTiter-Glo ATP luminescence, 48 h; 1.6% of 360,000 active;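 note: NT is the 2HG producing partner of a matched IDH1 knockdown line; potency is the fitted concentration of half-maximal effect; 0% = DMSO-treated cells and -100% = media-only wells without cells; nearly all actives have a fitted effect of over 55% in size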
#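 Viability by CellTiter-Glo luminescence after 48 h compound exposure at 37C of HT-1080-NT cells (750/well, RPMI, 5% FBS). % activity scaled between DMSO wells and medium-only wells, then curve-fitted and categorized by curve class.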
# DT40 TDP1 no CPT – qHTS for Inhibitors of human tyrosyl-DNA phosphodiesterase 1 (TDP1): qHTS in cells in absence of CPT; DT40 Tdp1-/- hTDP1 cells, no CPT, ATP luminescence, 48 h; Potency, µM (highest dose often 46.2 µM), for the others: top-dose activity change, negative = growth inhibition, actives largely listed as inhibitors; 15% of 420,000 active; note: potency is the fitted concentration of half-maximal effect; nearly all actives have a fitted effect of over 55% in size
#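 Readout: luminescence from CellTiter-Glo after 30 min in the dark at RT. Cells: DT40 Tdp1-/- with stable hTDP1, 400/well. Exposure: compounds alone, ≥48 hr, 37 °C.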
# HT1080 IDH1KD tx – toxicity to HT-1080 IDH1 knockdown cells (counter line) | Potency, µM (top dose mostly 46.1 µM), inactives show top-dose activity, negative = toxicity, usual class: cytotoxic | HT-1080 IDH1 knockdown viability, ATP luminescence, 48 h | 2% of 360,000 active | AID 686971;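 note: potency is the fitted concentration of half-maximal effect; 0% = DMSO wells and -100% = cell-free medium wells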
#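 Viability of IDH1-knockdown HT-1080 fibrosarcoma cells was assessed by CellTiter-Glo after 48 h at 37 °C with titrated compound; concentration-effect curves were classified by fit quality and response size.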
# IL1B secr inh – inhibitors of inflammasome signaling (IL-1 beta secretion) | THP-1 LPS/ATP IL-1B secretion, AlphaLISA, 16 h; active compounds read low | activity change, % at 57.5 µM | 4.7% of 360,000 active; in the data active = activity change below about -50%; inconclusive = mostly about -30% to -49%
#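 Secreted IL-1B measured by AlphaLISA bead assay after 16 h compound exposure of THP-1 cells; compounds (final up to 57.5 uM) added 1 h before LPS (250 ng/mL) and ATP (1.25 mM) stimulation; lower signal means less secretion.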
# An asterisk follows results filed as active; ? = inconclusive; nt = not tested or not shown; [ ] = dose if it differs, or a comment. Only a selection was taken, and hits are over-represented in it overall. Unless noted, calls come from the whole dose curve; as a rule, active = well fitted curve in the direction sought with a large enough effect; inconclusive = small, poorly fitted or top-dose-only effect, or another doubt; inactive = no such curve, though single readings can be large; an effect the other way counts as inactive or inconclusive. Unless noted, % is set by controls: 0 for no effect and ±100 for the full control effect.
SMILES,12-LOX inh,TDP1 cell CPT,HT1080-NT tox,DT40 TDP1 no CPT,HT1080 IDH1KD tx,IL1B secr inh
COc1cc(/C=N/NC(=O)c2cccs2)ccc1O,2%,-15%,8%,1%,-5%,4
Cn1c(N)c(C(=O)CCc2ccccc2)c(=O)n(C)c1=O,3%,nt,nt,nt,nt,nt
COc1cc2ncc(S(=O)(=O)c3ccccc3)c(N3CCCC(C)C3)c2cc1OC (stereo not drawn),?,?,-25%,12µM*,?,-30
CCc1ccc(-c2nc(SCC(=O)NCC3CCCO3)c(-c3ccc(C)cc3)[nH]2)cc1 (stereo not drawn),-10%,-16%,nt,?,nt,nt
Cc1ccc(C)c(N2CCN(Cc3nnnn3C3CCCCC3)CC2)c1,?,?,-3%,?,-3%,-12
Cc1nc(SCC(=O)c2cccc([N+](=O)[O-])c2)n[nH]1,?,?,11%,?,12%,37
CCCCn1c2ccccc2c2nnc(SCCN3CCCCC3)nc21,0%,?,-3%,16µM*,1%,-10
CCCc1cc(=O)[nH]c(Nc2ccccc2O)n1,-26%,-18%,nt,-8%,nt,nt
Cc1cccc(-c2ocnc2C(=O)Nc2ccc(C)c(Cl)c2)c1,-12%,nt,nt,nt,nt,nt
Cc1ccc(C(=O)/C=C/N(C)C)cn1,0%,8%,17%,-24%,9%,21
CCNC(=O)CSc1nc(C2CC2)nc2ccccc12,4%,nt,nt,nt,nt,nt
COc1ccc(NC(=S)N2CCN(Cc3ccco3)CC2)c(OC)c1,-5%,?,-1%,13µM*,-4%,0
Cc1ccc(N=C2SC(C(=O)Nc3ccc(OC(F)(F)F)cc3)C(N)=C2C(=O)Nc2c(C)cc(C)cc2C)cc1 (stereo not drawn),?,?,15µM*,?,18µM*,-104*
Cc1cc(C)c(C)c(S(=O)(=O)N2CCN(C(=O)c3cc(=O)[nH]c4ccccc34)CC2)c1C,-16%,?,?,13µM*,?,0
Cc1ccccc1NC(=O)c1ccc([N+](=O)[O-])o1,-10%,?,-25%,12µM*,26µM*,?
CN(C)CCCNC(=O)/C(=C\c1ccc(-c2ccc(Br)cc2)o1)NC(=O)c1ccccc1,-32%,3.7µM*,?,12µM*,23µM*,?
O=C(Oc1ccccc1)N1CCC2(CC1)CCN(c1ccccc1)CC2,?,?,nt,18µM*,nt,nt
COc1ccc(OC)c(/C=C/C(=O)N2C(=O)c3cccc(N)c3C2=O)c1,-11%,4.6µM*,?,5.2µM*,16µM*,-121*
C=C(C)COc1ccc2c(=O)c(-c3ccc(Cl)cc3)coc2c1,-3%,nt,nt,nt,nt,nt
Cc1c(C(=O)NCc2ccccc2)oc2ccc(S(=O)(=O)N3CCC(C)CC3)cc12,6%,9.2µM*,nt,9.2µM*,nt,nt
C=CCNc1nc(C(=O)OC(C)C(=O)Nc2ccc(NC(C)=O)cc2)cs1 (stereo not drawn),1%,nt,nt,nt,nt,nt
COc1ccccc1CNC(=O)c1cc(-c2ccccc2)nn1Cc1cc(C)no1,-15%,?,0%,?,0%,-23
N#CCCN(Cc1cccnc1)C(=O)c1sc2cc(F)ccc2c1Cl,-6%,?,0%,15µM*,-2%,5
O=C(NC1CCCCCC1)C1CC(=O)N(c2n[nH]c3cccc(F)c23)C1 (stereo not drawn),18%,nt,nt,nt,nt,nt
C=CCn1c(N2CCCC(C)C2)nc2c1c(=O)n(C)c(=O)n2C (stereo not drawn),4%,nt,nt,nt,nt,nt
SMILES,12-LOX inh,TDP1 cell CPT,HT1080-NT tox,DT40 TDP1 no CPT,HT1080 IDH1KD tx,IL1B secr inh
OC(c1ccc(-c2ccccc2)cc1)c1ncc(-c2ccc(F)cc2)[nH]1 (stereo not drawn),-2%,29µM*,?,?,?,27
COc1cccc(CN2CCCCCCNC(=O)[C@@H]3CCC[C@@H]32)c1OC,-1%,nt,nt,nt,nt,nt
CN(C)C(=O)COc1ccccc1-c1noc(-c2ccc(S(=O)(=O)NC3CC3)o2)n1,-23%,nt,nt,nt,nt,nt
Cc1cc(=O)c2ccc(C(F)(F)F)cc2[nH]1,?,-13%,10%,?,11%,10
C=CCNC(=S)Nc1cc(Cl)ccc1C,-47%,nt,nt,nt,nt,nt
COc1ccc(S(=O)(=O)N(CC(=O)Nc2ccc3c(c2)OCO3)c2ccccc2OC)cc1,74%,21µM*,-3%,15µM*,-18%,-9
C=CCNC(=S)N/N=C/c1ccc(C(F)(F)F)cc1,?,?,?,?,-12%,-56*
C[C@@H](C(=O)NCCc1ccc(F)cc1)N1C(=O)N2CCc3c([nH]c4ccccc34)[C@@]2(C)C1=O,20%,12µM*,-14%,12µM*,-22%,-9
CCS(=O)(=O)N1CCC(NC(=O)c2cccc(NC(=O)c3cccs3)c2)CC1,5%,nt,nt,nt,nt,nt
COc1ccc(Cc2nc3ccc(C(=O)N4CCCCC4CO)cc3o2)cc1OC (stereo not drawn),1%,?,3%,21µM*,-12%,9
Cc1cc(C(=O)Nc2ccc3c(c2)CCC3)cs1,31%,nt,nt,nt,nt,nt
COc1ccc(Nc2nc3ccccc3c3nnc(C)n23)cc1Cl,3.2µM*,10µM*,nt,6.5µM*,nt,nt
Cc1ccc(CN(C)Cc2ccccc2C)o1,43%,nt,nt,nt,nt,nt
CC1=CC(=O)[C@H]2C[C@@H]1C2(C)C,-5%[176 µM],nt,nt,nt,nt,nt
O=C(CCn1ccc2cc(S(=O)(=O)N3CCCC3)ccc21)NCc1cccc(Br)c1,-14%,18µM*,nt,?,nt,nt
O=c1c2ccccc2nnn1CSc1nnc(C2COc3ccccc3O2)n1-c1ccccc1 (stereo not drawn),0%,21µM*,-16%,?,-15%,13
COc1ccc(/C=C2/C(=O)C(C)(C)OC2(C)C)cc1OC,-31%,nt,nt,nt,nt,nt
COc1cccc(-c2cnc(C(O)c3ccc(SC)cc3)[nH]2)c1 (stereo not drawn),-12%,?,8%,16µM*,-16%,15
COc1ccccc1NC(=O)c1c(Nc2ccccc2F)sc(C(=O)Nc2cccc(Cl)c2)c1N,0%,?,15µM*,26µM*,?,?
O=C(O)Cn1nc(C2CC2)nc1CCCN1CCCC1=O,19%,nt,nt,nt,nt,nt
